Results published in PubChem BioAssay.
Activity calls are given as the source filed them.

What was measured:
[1] = binders of probe aFSTL3 on microarray, primary screen, stem cell growth factor project, biochemical, small-molecule microarray, fluorescence 635/667 (AID 1064); conditions: higher = more signal;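 note: measures binding of the biotinylated anti-FSTL3 antibody to printed compounds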
[2] = binders from COS7 lysate, DM2A8 probe, primary screen, torsin A project, cell lysate, small-molecule microarray, fluorescence 635/667 (AID 1065); conditions: higher = more signal, COS7 lysate expressing mutant human TOR1A
[3] = binders of probe aFGF2 on microarray, primary screen, stem cell growth factor project, biochemical, small-molecule microarray, fluorescence 635/667 (AID 1067); conditions: higher = more signal;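 note: measures binding of biotinylated aFGF2 protein to printed compounds on slides; z-score merges feature fluorescence and signal-to-noise across triplicate slides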
[4] = binders of probe aFGF10 on microarray, primary screen, stem cell growth factor project, biochemical, small-molecule microarray, fluorescence 635/667 (AID 1071); conditions: higher = more signal;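 note: score merges 667 nm spot intensity and signal to noise from triplicate slides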
[5] = molecular target: Neurogenic locus notch homolog protein 2 (Homo sapiens) (UniProt Q04721); assay: Notch2 binders on small-molecule microarrays, primary screen, biochemical, small-molecule microarray, 635 nm fluorescence, stem cell growth factors (AID 1073); conditions: Notch2 binding, higher = more signal
Sequence of Neurogenic locus notch homolog protein 2 (Homo sapiens) (Q04721 whole entry, looked up, canonical isoform): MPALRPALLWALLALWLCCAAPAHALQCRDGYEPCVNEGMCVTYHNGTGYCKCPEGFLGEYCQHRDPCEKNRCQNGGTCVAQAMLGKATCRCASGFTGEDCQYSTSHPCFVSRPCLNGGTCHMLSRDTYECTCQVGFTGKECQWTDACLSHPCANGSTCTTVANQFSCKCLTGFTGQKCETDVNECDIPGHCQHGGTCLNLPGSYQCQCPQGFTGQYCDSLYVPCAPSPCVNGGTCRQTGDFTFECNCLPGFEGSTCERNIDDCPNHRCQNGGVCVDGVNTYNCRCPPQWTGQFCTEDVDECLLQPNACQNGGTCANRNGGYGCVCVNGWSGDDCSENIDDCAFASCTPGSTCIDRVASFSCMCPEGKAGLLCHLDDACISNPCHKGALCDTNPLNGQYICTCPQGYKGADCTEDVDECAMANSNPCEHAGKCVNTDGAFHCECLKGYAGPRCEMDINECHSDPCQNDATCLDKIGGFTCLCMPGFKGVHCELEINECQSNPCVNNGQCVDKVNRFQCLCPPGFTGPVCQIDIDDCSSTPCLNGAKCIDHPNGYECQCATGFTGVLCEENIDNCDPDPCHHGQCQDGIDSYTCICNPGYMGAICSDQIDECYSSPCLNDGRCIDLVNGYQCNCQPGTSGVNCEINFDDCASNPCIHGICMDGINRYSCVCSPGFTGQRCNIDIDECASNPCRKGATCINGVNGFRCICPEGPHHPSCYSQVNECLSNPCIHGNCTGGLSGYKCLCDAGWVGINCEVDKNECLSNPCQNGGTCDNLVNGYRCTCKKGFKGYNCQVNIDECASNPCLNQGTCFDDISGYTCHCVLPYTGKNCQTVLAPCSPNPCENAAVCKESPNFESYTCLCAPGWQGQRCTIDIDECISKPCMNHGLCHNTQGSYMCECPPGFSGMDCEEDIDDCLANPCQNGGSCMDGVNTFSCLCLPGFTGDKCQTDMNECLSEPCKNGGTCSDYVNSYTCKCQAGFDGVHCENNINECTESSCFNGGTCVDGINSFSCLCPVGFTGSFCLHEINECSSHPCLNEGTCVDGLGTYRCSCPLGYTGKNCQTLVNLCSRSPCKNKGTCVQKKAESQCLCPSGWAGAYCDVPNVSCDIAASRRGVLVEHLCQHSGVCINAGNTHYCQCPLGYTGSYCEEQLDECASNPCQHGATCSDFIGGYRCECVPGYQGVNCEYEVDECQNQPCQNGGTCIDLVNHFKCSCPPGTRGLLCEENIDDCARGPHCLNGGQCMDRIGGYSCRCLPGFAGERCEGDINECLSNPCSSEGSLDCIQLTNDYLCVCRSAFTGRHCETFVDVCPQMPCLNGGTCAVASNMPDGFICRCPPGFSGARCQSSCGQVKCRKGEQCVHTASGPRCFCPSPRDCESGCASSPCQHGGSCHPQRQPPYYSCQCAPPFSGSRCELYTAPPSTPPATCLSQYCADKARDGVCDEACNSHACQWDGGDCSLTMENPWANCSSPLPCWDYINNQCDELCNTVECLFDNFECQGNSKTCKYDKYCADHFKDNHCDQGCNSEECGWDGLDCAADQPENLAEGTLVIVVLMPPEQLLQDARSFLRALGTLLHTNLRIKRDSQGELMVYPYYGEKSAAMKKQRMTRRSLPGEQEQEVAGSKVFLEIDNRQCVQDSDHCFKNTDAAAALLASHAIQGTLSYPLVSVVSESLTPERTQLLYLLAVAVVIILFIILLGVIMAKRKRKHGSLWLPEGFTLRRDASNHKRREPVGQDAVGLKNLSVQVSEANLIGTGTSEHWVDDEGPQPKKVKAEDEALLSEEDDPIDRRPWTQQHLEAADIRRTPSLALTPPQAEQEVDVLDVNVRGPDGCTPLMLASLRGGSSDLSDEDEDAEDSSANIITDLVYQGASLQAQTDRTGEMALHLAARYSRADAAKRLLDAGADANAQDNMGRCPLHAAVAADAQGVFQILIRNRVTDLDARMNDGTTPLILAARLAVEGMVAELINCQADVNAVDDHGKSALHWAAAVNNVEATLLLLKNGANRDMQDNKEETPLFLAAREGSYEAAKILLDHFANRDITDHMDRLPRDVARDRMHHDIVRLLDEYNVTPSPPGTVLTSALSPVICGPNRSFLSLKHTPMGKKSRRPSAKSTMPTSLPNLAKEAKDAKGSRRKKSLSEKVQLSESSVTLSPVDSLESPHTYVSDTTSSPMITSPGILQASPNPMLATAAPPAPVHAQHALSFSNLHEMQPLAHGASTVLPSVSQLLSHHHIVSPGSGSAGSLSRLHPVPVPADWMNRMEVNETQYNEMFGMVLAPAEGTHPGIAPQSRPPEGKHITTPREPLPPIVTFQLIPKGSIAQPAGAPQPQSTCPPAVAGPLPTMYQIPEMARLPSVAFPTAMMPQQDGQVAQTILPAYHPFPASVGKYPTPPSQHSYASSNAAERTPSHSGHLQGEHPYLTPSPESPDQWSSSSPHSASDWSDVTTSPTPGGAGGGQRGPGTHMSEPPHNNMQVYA

[6] = molecular target: Pro-neuregulin-1, membrane-bound isoform (Homo sapiens) (UniProt Q02297); assay: NRG1 binders on small-molecule microarrays, primary screen, psychiatric disease protein project, biochemical, small-molecule microarray, fluorescence 635/667 (AID 1075); conditions: NRG1 binding, 635 nm fluorescence, higher = more signal;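 note: score combines 667 nm spot fluorescence with signal to noise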
Sequence of Pro-neuregulin-1, membrane-bound isoform (Homo sapiens) (Q02297 whole entry, looked up, the tested form may be a part, canonical isoform): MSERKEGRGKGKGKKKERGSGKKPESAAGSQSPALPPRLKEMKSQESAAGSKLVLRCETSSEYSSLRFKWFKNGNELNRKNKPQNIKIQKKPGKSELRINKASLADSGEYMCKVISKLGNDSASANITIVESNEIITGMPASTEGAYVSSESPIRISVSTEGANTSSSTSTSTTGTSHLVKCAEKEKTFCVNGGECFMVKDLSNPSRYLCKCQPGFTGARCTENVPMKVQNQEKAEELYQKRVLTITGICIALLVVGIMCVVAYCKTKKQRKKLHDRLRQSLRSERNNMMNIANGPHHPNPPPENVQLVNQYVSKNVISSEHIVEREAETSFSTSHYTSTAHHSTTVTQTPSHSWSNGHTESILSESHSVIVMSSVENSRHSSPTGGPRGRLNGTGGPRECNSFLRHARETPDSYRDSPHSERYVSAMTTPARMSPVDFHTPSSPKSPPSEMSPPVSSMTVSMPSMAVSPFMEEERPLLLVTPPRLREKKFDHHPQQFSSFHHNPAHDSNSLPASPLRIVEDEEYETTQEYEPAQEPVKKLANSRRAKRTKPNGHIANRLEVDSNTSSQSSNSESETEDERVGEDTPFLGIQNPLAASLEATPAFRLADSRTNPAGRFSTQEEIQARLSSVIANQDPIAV

[7] = tested on: Neuregulin-1 EGF-like domain; assay: binders of neuregulin-1 EGF-like domain, primary screen, biochemical, small-molecule microarray, 635 nm fluorescence (AID 1081); conditions: small-molecule microarray binding, higher = more signal;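 note: binding of the protein to compounds printed on small-molecule microarray slides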
[8] = FRG1 promoter luciferase signal modulators, primary screen, FRG1 inhibition for FSHD, cell-based, C2C12 myotubes, firefly/Renilla luciferase, luminescence (AID 1084); conditions: higher = more signal, called active from +8 up or from −8 down
[9] = binders of probe aFST on microarray, primary screen, stem cell growth factor project, biochemical, small-molecule microarray, fluorescence 635/667 (AID 1086); conditions: higher = more signal;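 note: score merges 667 nm fluorescence with signal-to-noise of each printed compound spot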
[10] = binders of probe aHhip on microarray, primary screen, stem cell growth factor project, biochemical, small-molecule microarray, fluorescence 635/667 (AID 1087); conditions: higher = more signal;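 note: score merges spot fluorescence at 667nm with spot signal to noise ratio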

Row | Compound | composite z-score [1] | composite z-score [2] | composite z-score [3] | composite z-score [4] | composite z-score [5] | composite z-score [6] | composite z-score [7] | z-score [8] | composite z-score [9] | composite z-score [10]
1 | COC(=O)[C@@]1(Cc2ccc(F)cc2)[C@H]2c3cc(C(=O)N4CCCC4)n(CCF)c3C[C@H]2CN1C(=O)c1ccccc1 | 0.999 | 1.52 | 0.856 | 1.1 | 1.55 | 1.65 | 1.29 | -0.533 (inactive) | 2.81 | 2.09
2 | CCCCC(=C=CC[C@@H](O)c1ccc(OCCO)cc1)C[C@@H](O)COCc1ccccc1 | -0.111 | 1.09 | -0.0783 | 0.114 | -1.11 | -0.376 | -0.0622 | -2.2 (inactive) | 0.101 | 0.0743
3 | O=C1NC(=O)C2C1C=CC(C(O)c1ccc3c(c1)OCO3)N2Nc1ccccn1 (stereo not given) | -0.0049 | 0.0415 | 0.271 | 0.204 | 0.994 | 1.91 | 1.16 | -0.653 (inactive) | 0.364 | 0.0274
4 | NCCCCCCNC(=O)[C@@H]1C[C@@H]2C(=O)N3CCC[C@H]3C(=O)N2[C@@H]1c1ccc(O)cc1 | 0.327 | -0.055 | -0.0006 | 0.0841 | 0.337 | 1.9 | 1.18 | 0.15 (inactive) | 1.1 | 0.154
5 | COCCCNC(=O)[C@]1(CCC(=O)OC(C)(C)C)N=C(c2ccc(OCCCO)cc2)O[C@@H]1c1ccccc1 | 1.19 | 0.389 | 0.0629 | 0.578 | 0.819 | 1.96 | 1.28 | 0.977 (inactive) | 0.888 | 0.591
6 | [N-]=[N+]=Nc1ccccc1[C@@H]1OC(c2ccc(OCCCO)cc2)=N[C@]1(CCS(=O)(=O)c1ccccc1)C(=O)NCCN1CCOCC1 | 0.483 | 1.88 | 0.0315 | 0.664 | 1.58 | 0.806 | 1.25 | 1.2 (inactive) | 0.925 | 0.417
7 | C=CCNC(=O)[C@@H]1[C@H]2C(=O)O[C@H](c3ccccc3)[C@H](c3ccccc3)N2[C@H](c2ccccc2OCCO)[C@@]12C(=O)N(C(=O)OCCOC)c1ccc(C#CC3=CCCCC3)cc12 | -0.0809 | 0.683 | 0.0496 | 0.586 | -0.0189 | 0.457 | 1.2 | -1.11 (inactive) | 0.206 | -0.178
8 | CC(C)N1C(=O)[C@@]2(c3ccc([N+](=O)[O-])cc3)CC(=O)N(C3CCCCC3)[C@@H]2c2ccc(CO)cc21 | -0.437 | 0.0633 | -0.151 | -0.0689 | -0.465 | -0.299 | 0.209 | 1.25 (inactive) | -0.293 | -0.118
9 | COc1ccccc1CN1C(=O)c2ccccc2[C@@H](C(=O)NC(C)C)[C@@H]1c1ccc(CO)cc1 | -0.0001 | -0.487 | 0.0451 | 0.761 | 1.53 | 1.13 | 1.31 | -1.41 (inactive) | 0.676 | 0.281
10 | C=C(C(=O)CC[C@H](OC(C)=O)c1cccc(OCCO)c1)C(C)C | 0.125 | -0.152 | -0.189 | -0.582 | -0.739 | 0.007 | -0.526 | 0.422 (inactive) | -0.675 | -0.0994
11 | O=C1NCC(=O)N2[C@@H]1C[C@@H](C(=O)O)[C@H]2c1ccc(O)cc1 | 0.257 | 0.433 | 0.0121 | 0.593 | -0.218 | 1.81 | 1.39 | 4.94 (inactive) | 0.0816 | -0.0618
12 | Cc1ccc(F)cc1S(=O)(=O)N[C@@H]1CCN(Cc2ccc(OC(C)C)cc2)C1 | -0.0929 | 0.571 | -0.115 | -0.209 | -0.863 | -0.136 | 0.288 | -1.22 (inactive) | -0.192 | -0.257
13 | CC(C)C(=C=CC[C@H](O)c1ccc(OCCO)cc1)C[C@H](O)c1cc(Cl)cc(Cl)c1O | -0.321 | 1.35 | -0.0076 | 0.85 | 0.869 | 1.31 | 1.24 | -1.66 (inactive) | 0.32 | 0.0722
14 | COc1ccc([Si](C)(C)[C@@H]2[C@@H](CC(=O)N3CCC[C@H]3CO)O[C@]3(C(=O)N(Cc4ccc(N5C(=O)c6cccc7cccc5c67)cc4)c4ccccc43)[C@H]2C)cc1 | -0.629 | 0.847 | -0.0563 | 0.995 | 0.733 | 1.5 | 0.976 | -1.5 (inactive) | 0.622 | -0.216
15 | CCCCN1CC=CC23O[C@@H]4C=CCOC(=O)[C@@H]4[C@H]2C(=O)N(C(C)CO)[C@@H]3C1=O (stereo not given in full) | 0.762 | -0.665 | -0.187 | -0.174 | -1.03 | 1.7 | 0.745 | 1.66 (inactive) | -0.0725 | -0.189
16 | CC(CO)N1C(=O)[C@@H]2C3C(=O)OCCC/C=C\[C@H]3OC23C=CCN(Cn2nnc4ccccc42)C(=O)[C@@H]13 (stereo not given in full) | -0.185 | -0.469 | -0.107 | 0.285 | -0.722 | 1.7 | 1.34 | -1.11 (inactive) | -0.161 | 0.21
17 | COc1ccccc1CN1C(=O)c2ccccc2[C@](Cc2ccccc2I)(C(=O)NC(C)C)[C@@H]1c1ccc(CO)cc1 | -0.515 | 0.49 | -0.0296 | 0.732 | 1.43 | 1.7 | 1.15 | -2.79 (inactive) | 0.614 | 0.0373
18 | C=CC[C@@]12N=C(c3ccc(OCCCO)cc3)O[C@@H]1c1ccccc1N(CCS(=O)(=O)c1ccccc1)C2=O | -0.015 | -0.302 | 0.188 | 0.0692 | 0.659 | 1.22 | 1.32 | 0.601 (inactive) | 0.261 | -0.0391
19 | C=CC[C@@H](OC(=O)Nc1ccc(OC)cc1)c1ccc(OCCO)cc1 | 0.767 | -1.54 | -0.131 | -0.805 | -2.39 | -0.682 | 0.0481 | 5.78 (inactive) | -1.25 | 0.0722
20 | C[C@H]1C2=C3C(CC[C@H]4C(OCc5ccc(F)cc5C(F)(F)F)OC[C@](C)([C@@H]34)N(C(=O)OC(C)(C)C)C2)C2COC(=O)OCC21 (stereo not given in full) | 0.42 | -0.119 | -0.0325 | 0.226 | 1.43 | 1.71 | 1.03 | 2.53 (inactive) | 1.61 | 0.44
21 | O=C1NC(=O)C2C1C=CC(C(O)c1ccc(Br)cc1)N2Nc1ccccn1 (stereo not given) | 0.253 | 0.156 | 0.0969 | 1.05 | 1.39 | 1.8 | 0.95 | -0.383 (inactive) | 0.331 | -0.0296
22 | O=C1O[C@@H](c2ccccc2)[C@@H](c2ccccc2)N2[C@@H](c3ccc(O)cc3)[C@]3(C(=O)Nc4ccc(C#CCCO)cc43)[C@@H](C(=O)NC[C@H](O)c3ccccc3)[C@H]12 | 0.239 | 0.762 | -0.206 | -0.812 | -0.724 | 0.381 | 1 | -0.233 (inactive) | -0.0873 | -0.134
23 | CCCC=C(CCC)[C@@H](NP(=O)(c1ccccc1)c1ccccc1)c1ccc(C(F)(F)F)cc1 | -0.176 | 0.158 | -0.0975 | 0.0842 | 0.131 | 1.74 | 0.557 | 1.96 (inactive) | 0.237 | 0.0216
24 | COc1cc(OC)c(C(O)C2C=CC3C(=O)N(c4ccccc4)C(=O)C3N2Nc2ccc(C#N)cc2)cc1Br (stereo not given) | 1.03 | -0.223 | 0.353 | 1.17 | 1.31 | 1.75 | 1.34 | -0.647 (inactive) | 1.73 | 0.219
25 | CC(C)CNC(=O)[C@@]1(c2ccc([N+](=O)[O-])cc2)CC(=O)N(C2CCCCC2)[C@@H]1c1ccc(CO)cc1I | 0.0706 | 0.148 | -0.0728 | -0.186 | 0.421 | 1.14 | 0.734 | -0.35 (inactive) | -0.126 | -0.335
26 | O=C(CCCCCCC(=O)Nc1ccccc1)N/N=C/c1ccccc1 | -0.199 | 0.0786 | -0.141 | 0.0493 | -0.252 | -0.384 | -0.147 | 0.0691 (inactive) | -0.0659 | 0.0373
27 | CCOc1cc(C(O)C2C=CC3C(=O)N(C4CCCCC4)C(=O)C3N2Nc2ccc(OC)cc2)ccc1O (stereo not given) | 0.26 | 0.456 | 0.0465 | 0.339 | 1.64 | 1.72 | 1.28 | 1.79 (inactive) | 0.775 | -0.132
28 | COc1cc(CO)cc(I)c1O[C@H]1C=C(C(=O)NCCO)C[C@@H](NCc2ccccc2F)[C@@H]1O | -0.267 | 0.644 | 0.0232 | 1.17 | 0.161 | 0.321 | 0.989 | -1.05 (inactive) | 0.0915 | -0.0645
29 | COC(=O)[C@@]1(Cc2ccc(F)cc2)[C@H]2c3cc(C(=O)N4CCCC4)n(CCc4c[nH]c5ccc(OC)cc45)c3C[C@H]2CN1C(=O)c1ccccc1 | 1.66 | -0.619 | 0.803 | 1.3 | 1.58 | 1.46 | 1.19 | 1.61 (inactive) | 2.02 | 0.413
